Screens deposited in PubChem BioAssay by The Scripps Research Institute Molecular Screening Center.
DAX1 inh-1: inhibitors of DAX1 repression of SF-1 activated StAR promoter | HEK293T StAR-luciferase reporter, SF-1/DAX-1 repression relief | inhibition, % at 6.8 µM | hit rate 1.1% among 370,000 | AID 652010;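 active = inhibition above the mean over all tested compounds plus 3 SD, cut at about 3.6% in these data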;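 also: higher inhibition means more luminescence from relief of DAX-1 repression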
ssDAF12 agonist: activates DAF-12 receptor from parasite S. stercoralis; HEK293 ssDAF-12/GRIP1 lit1-tk-luc reporter, luminescence; % of 3 µM dafachronic acid response; activation, % at 6.8 µM; hit rate 1% among 370,000;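 active = activation above the mean over all tested compounds plus 3 SD, cut at about 0.9% in these data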
hcDAF-12 act: H. contortus DAF-12 activation, primary screen | HEK293 hcDAF-12 lit1-tk-luc reporter, luminescence; 0% DMSO, 100% Δ7-dafachronic acid | activation, % at 6.8 µM | hit rate 1.4% among 370,000;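 active = activation above the mean of all tested compounds plus 3 SD, cut at about 5.5% in these data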
hgDAF-12 ag: activates the H. glycines DAF-12 receptor ligand-binding domain. HEK293 GAL4-hgDAF12 UAS-luciferase reporter, agonist luminescence; normalized to butyrate control. activation, % at 6.8 µM. hit rate 1.8% among 370,000;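 active = activation above a cutoff set at the mean of all screened compounds plus 3 SD, cut at about 10% in these data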
DAX1 inh-2: inhibitors of human orphan nuclear receptor DAX1 (NR0B1). HEK293 Gal4-DAX1 luciferase reporter, luminescence. inhibition, % at 6.75 µM. hit rate 0.99% among 340,000;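 active = inhibition above the mean over all tested compounds plus 3 SD, cut at about 4.2% in these data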;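 also: inhibition shows as a rise in luminescence from relieved DAX1 repression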
Target sequence (P51843 207-470 limits assumed): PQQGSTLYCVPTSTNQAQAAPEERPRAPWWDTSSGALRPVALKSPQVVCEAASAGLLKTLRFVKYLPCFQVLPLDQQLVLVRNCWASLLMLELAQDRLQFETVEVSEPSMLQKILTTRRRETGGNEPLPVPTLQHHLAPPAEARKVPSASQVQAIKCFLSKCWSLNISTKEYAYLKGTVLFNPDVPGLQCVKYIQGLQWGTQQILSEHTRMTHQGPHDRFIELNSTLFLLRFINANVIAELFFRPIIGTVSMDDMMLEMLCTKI
Numbers stand for hits; 0 = inactive; - = not tested or not shown; ! = a repeat was not active. Only some compounds are listed: those with a hit (about 4.1% of all), similar ones and a draw of the others.

SMILES	DAX1 inh-1	ssDAF12 agonist	hcDAF-12 act	hgDAF-12 ag	DAX1 inh-2
C[C@H]1COc2cc(N3CCOCC3)ccc2S(=O)(=O)N1	0	0	0	0	-
COc1ccccc1NS(=O)(=O)c1cccc2cccnc12	0	0	0	0	5.4
CCOC(=O)[C@]12CCCC3=C1N(CCC3)C(=O)[C@@H](CC(=O)N1CCC(c3ccccc3)CC1)C2	0	0	0	0	-
COc1ccc(OC)c(S(=O)(=O)N2CCC(C(=O)N3CCN(C4CCCCC4)CC3)CC2)c1	4.2	0	0	0	-
CN(C)c1ccc(P(=O)(Nc2cccc(C(F)(F)F)c2)N2CCOCC2)c(NC(=O)c2cccs2)c1 (stereo not given)	0	1.4	0	0	0
CC(Sc1nnc(COc2ccccc2)n1Cc1ccccc1)C(=O)O (stereo not given)	0	0.9	0	0	0
C=CCN1C(=O)[C@H]2CCC=C[C@H]2[C@@H]1c1cccc(C)c1	0	0	0	0	0
CCOc1ccc(-n2c(COc3ccccc3)nnc2SCC(=O)Nc2ccc(OCc3ccccc3)cc2)cc1	0	0	0	0	-
CCC(C)n1c(/C=C/c2ccccc2)nc2ccccc21 (stereo not given)	0	0	0	0	0
O[C@H](COc1cccc(F)c1)CN1CCC(C(O)(c2ccccc2)c2ccccc2)CC1	0	0	0	0	-
O=C(NCCc1ccccc1Cl)[C@@H]1CCCN1C(=O)[C@H](Cc1cccnc1)NC(=O)N1CCOCC1	0	0	0	0	-
Cc1ccc(C(=O)C(C)OC(=O)Cc2c[nH]c3ccccc23)cc1 (stereo not given)	0	0.9	0	0	0
Cc1[nH]c2c([N+](=O)[O-])cccc2c1C	0	0	0	0	4.2
CCCc1cc(C(=O)NNC(=S)Nc2cccc(C)c2)cs1	0	0	0	10.8	0
Cc1ccc(CNC(=O)CSc2ncc(C(=O)Nc3ccccc3)c(=O)n2C)cc1	0	1.6	0	0	0
C[C@H](O)[C@@H]1CN2CCc3c([nH]c4c(-c5ccccc5)cccc34)[C@@H]2C[C@@H]1N(C)C(=O)NC1CCCCC1	0	0	0	0	-
C#CCOCCOCCOCCNc1nc(N2CCN(C(=O)[C@H](CCCCN)n3cc([C@@H](N)CC(N)=O)nn3)CC2)nc(N2CCN(C(=O)[C@H](CCCCN)n3cc([C@@H](N)CC(N)=O)nn3)CC2)n1	0	0	0	0	4.5
CC(=O)Nc1sc2c(c1C#N)CCCCC2	0	0	0	0	0
O=C(c1cc2ccccc2oc1=O)N(Cc1ccccc1)C1CCS(=O)(=O)C1 (stereo not given)	0	0	0	0	0
Nc1ccc(N=Nc2ccccc2O)c(N)c1	0	1.6	0	0	-
CCCCNc1c(-c2ccc(-c3cccc(Cl)c3)cc2)nc2ccccn12	0	0	0	11.0!	0
Cc1ccc(S(=O)(=O)NCCNc2ccccc2[N+](=O)[O-])cc1	0	0	0	0	4.3
NC(=O)C1CCN(c2nc(-c3ccc4c(c3)CCO4)cs2)CC1	-	0	0	0	-
Cn1c(SCC(=O)Nc2ccccc2-c2ccccc2)nnc1-c1ccccc1	0	0	0	0	-
CN1CCCN(C(=O)CSc2ccccc2)CC1	0	0	0	0	0
SMILES	DAX1 inh-1	ssDAF12 agonist	hcDAF-12 act	hgDAF-12 ag	DAX1 inh-2
CCOC(=O)c1ccc(NC(=O)c2cc3ccccc3o2)cc1	0	0	0	0	0
CCOC(=O)N1CCC(NC(=O)CN2C(=O)CSc3ncccc32)CC1	0	0	0	0	5.0
O=C(/C=C/c1ccc(Cl)c(Cl)c1)Nc1cccnc1	0	0	0	0	0
CCOc1ccc(/C=C/C(=O)c2ccccc2)cc1	0	0	6.2	0	0
Cc1cccc(-c2cccc3c4c([nH]c23)[C@@H]2C[C@H](N(C)C(=O)OCc3ccccc3)[C@H]([C@H](C)O)CN2CC4)c1	0	0	0	0	-
O=C(Nc1ccc2c(c1)OCO2)C1CCCCC1	4.0	0	0	0	0
O=C(CCc1nc(-c2cccs2)no1)Nc1cnc2ccccc2c1	0	1.7	0	0	0
COC(=O)[C@]12C[C@H](CC(=O)NCCCCc3ccccc3)C(=O)N(Cc3ccc(Cl)cc3Cl)C1=C[C@H](C(C)(C)C)O[C@@H]2C	0	0	0	0	-
CCOC(=O)c1cc2c(=O)n3ccccc3nc2n(C(C)C)c1=NC(=O)c1ccco1	0	0	0	0	0
O=C(C[n+]1cc(Br)cc2ccccc21)c1ccc(Br)cc1	0	0	0	0	0
Cn1c(SCC(=O)NCc2ccccc2)ncc(C(=O)Nc2ccccc2)c1=O	0	1.0	0	0	0
C/C(C=NNC(=O)CSc1nc2ccccc2n1C)=C\c1ccccc1	0	0	0	0	-
O=C(CN1C(=O)NC2(CCCCCC2)C1=O)c1ccc2c(c1)OCCO2	0	0	6.4	11	0
CCOC(=O)C1CCCCN1C(=O)c1oc2c(Cl)cc(C)cc2c1C (stereo not given)	0	0	0	0	0
O=C(CSc1nc2ccccc2s1)N1c2ccccc2Sc2ccc(Cl)cc21	0	0	0	0	0
S=C(Nc1ccccc1I)OC1CCC12CCC(c1ccccc1)CC2 (stereo not given)	-	0	0	0	-
COCCn1c(C)cc(C(=O)COC(=O)c2ccc(Br)o2)c1C	0	0	0	0	5.4
CC(C(=O)Nc1sc2c(c1C#N)CCCCC2)N1C(=O)c2ccccc2C1=O (stereo not given)	0	1.1	0	0	0
O=C(O)CNC(=O)c1ccccc1NC(=O)c1ccco1	0	0	0	0	0
NS(=O)(=O)c1ccc2nc(NC(=O)Nc3ccccc3F)sc2c1	0	0	0	10.4	0
CS(=O)(=O)N1CCN(c2ccc(NC(=O)c3ccc(Br)o3)cc2)CC1	0	0	0	0	0
O=C(N[C@@H](Cc1cccnc1)C(=O)N1CCC[C@H]1C(=O)NCCc1ccccc1Cl)c1ccccc1	0	0	0	0	-
Cc1ccc(C(=O)NNC(=O)c2cccc(C)c2)cc1	0	0	0	10.6	0
O=C(Nc1ccccc1C(=O)NCCc1ccccc1)c1ccco1	0	0	0	11	0
Cc1nc2sc(C(=O)NCc3ccncc3)c(N)c2c(C)c1Cl	0	0	0	0	-
SMILES	DAX1 inh-1	ssDAF12 agonist	hcDAF-12 act	hgDAF-12 ag	DAX1 inh-2
OCC1OC(n2cnc3c(NCCc4ccccc4)ncnc32)C(O)C1O (stereo not given)	0	0	0	12.7	0
COC(=O)[C@]12C[C@H](CC(=O)NCc3cccs3)C(=O)N(Cc3ccc(Cl)cc3Cl)C1=C[C@H](C(C)C)O[C@@H]2C1CC1	0	0	0	0	-
COc1cccc2c1OCC(C(=O)Nc1nccs1)=C2	0	0	0	12.9	0
COc1ccc2cc3c(N)nn(C(=O)Cc4c[nH]c5ccccc45)c3nc2c1	0	0	0	13.9	0
CCC(CC)NC(=O)Cc1ccccc1[N+](=O)[O-]	0	0	5.6	0	0
COc1ccc(NC(=O)c2ccc3ccccc3c2OC)cc1	0	0	0	0	4.4
CN(C(=O)[C@@H](C1CC1)[C@@H](O)c1ccc(Cl)cc1)c1ccccc1	0	0	0	0	-
CCN(C(=O)COC(=O)Cc1c[nH]c2ccccc12)C1CCS(=O)(=O)C1 (stereo not given)	0	1.2	6.1	0	0
